Measured values taken from PubChem BioAssay.
Calls of active or inactive are those of the source.

Experiments:
[1] = tested on: Plasmodium falciparum Sir2 (PF13_0152, Sir2A); experiment: pfSir2 binders on small-molecule microarrays, primary screen, biochemical, small-molecule microarray, 635 nm fluorescence (AID 1098); details: small-molecule microarray binding, fluorescence 635 nm; higher = more signal;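 further: score merges spot fluorescence intensity with its signal-to-noise ratio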
[2] = small-molecule microarray binders of probe aDKK1, primary screen, biochemical, biotinylated probe, 635/667 nm fluorescence (AID 1099); details: higher = more signal;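 further: score merges 667nm spot fluorescence with signal to noise across triplicate slides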
[3] = small-molecule microarray binders of probe aCHRDL2, primary screen, biochemical, biotinylated probe, 635/667 nm fluorescence (AID 1100); details: higher = more signal
[4] = splicing luciferase reporter signal modulators, primary screen, spliceosome inhibition project, cell-based, HEK293, splice +/- reporter (AID 1101); details: luminescence, 24 h, higher = more signal, called active from +8 up or from −8 down;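 further: HEK293 cells carrying a splicing-competent luciferase reporter gene; test concentration not given here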
[5] = target: Fibroblast growth factor 10 (Homo sapiens) (UniProt O15520); experiment: FGF10 binders on small-molecule microarrays, primary screen, biochemical, small-molecule microarray, 635 nm fluorescence (AID 1102); details: FGF10 binding, fluorescence 635 nm, higher = more signal
Sequence of Fibroblast growth factor 10 (Homo sapiens) (O15520 whole entry, looked up): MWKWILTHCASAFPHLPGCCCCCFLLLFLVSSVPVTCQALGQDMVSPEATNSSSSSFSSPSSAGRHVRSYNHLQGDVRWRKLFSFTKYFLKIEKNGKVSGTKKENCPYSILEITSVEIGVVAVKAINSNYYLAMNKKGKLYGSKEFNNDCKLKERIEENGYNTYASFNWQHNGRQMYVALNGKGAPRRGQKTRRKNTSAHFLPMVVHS

[6] = tested on: glycogen synthase kinase-3 (GSK3A per assay name; protocol says GSK3B); experiment: GSK3 binders on small-molecule microarrays, primary screen, biochemical, small-molecule microarray, 635 nm fluorescence, GSK3A (AID 1103); details: small-molecule microarray binding, fluorescence 635 nm; higher = more signal; further: the record names both GSK3A and GSK3B
[7] = target: Epidermal growth factor receptor (Homo sapiens) (UniProt P00533); experiment: EGFR binders on small-molecule microarrays, primary screen, biochemical, small-molecule microarray, 635 nm fluorescence (AID 1104); details: EGFR binding, higher = more signal;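 further: score merges 667 nm emission intensity with spot signal to noise over triplicate slides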
Sequence of Epidermal growth factor receptor (Homo sapiens) (P00533 whole entry, looked up): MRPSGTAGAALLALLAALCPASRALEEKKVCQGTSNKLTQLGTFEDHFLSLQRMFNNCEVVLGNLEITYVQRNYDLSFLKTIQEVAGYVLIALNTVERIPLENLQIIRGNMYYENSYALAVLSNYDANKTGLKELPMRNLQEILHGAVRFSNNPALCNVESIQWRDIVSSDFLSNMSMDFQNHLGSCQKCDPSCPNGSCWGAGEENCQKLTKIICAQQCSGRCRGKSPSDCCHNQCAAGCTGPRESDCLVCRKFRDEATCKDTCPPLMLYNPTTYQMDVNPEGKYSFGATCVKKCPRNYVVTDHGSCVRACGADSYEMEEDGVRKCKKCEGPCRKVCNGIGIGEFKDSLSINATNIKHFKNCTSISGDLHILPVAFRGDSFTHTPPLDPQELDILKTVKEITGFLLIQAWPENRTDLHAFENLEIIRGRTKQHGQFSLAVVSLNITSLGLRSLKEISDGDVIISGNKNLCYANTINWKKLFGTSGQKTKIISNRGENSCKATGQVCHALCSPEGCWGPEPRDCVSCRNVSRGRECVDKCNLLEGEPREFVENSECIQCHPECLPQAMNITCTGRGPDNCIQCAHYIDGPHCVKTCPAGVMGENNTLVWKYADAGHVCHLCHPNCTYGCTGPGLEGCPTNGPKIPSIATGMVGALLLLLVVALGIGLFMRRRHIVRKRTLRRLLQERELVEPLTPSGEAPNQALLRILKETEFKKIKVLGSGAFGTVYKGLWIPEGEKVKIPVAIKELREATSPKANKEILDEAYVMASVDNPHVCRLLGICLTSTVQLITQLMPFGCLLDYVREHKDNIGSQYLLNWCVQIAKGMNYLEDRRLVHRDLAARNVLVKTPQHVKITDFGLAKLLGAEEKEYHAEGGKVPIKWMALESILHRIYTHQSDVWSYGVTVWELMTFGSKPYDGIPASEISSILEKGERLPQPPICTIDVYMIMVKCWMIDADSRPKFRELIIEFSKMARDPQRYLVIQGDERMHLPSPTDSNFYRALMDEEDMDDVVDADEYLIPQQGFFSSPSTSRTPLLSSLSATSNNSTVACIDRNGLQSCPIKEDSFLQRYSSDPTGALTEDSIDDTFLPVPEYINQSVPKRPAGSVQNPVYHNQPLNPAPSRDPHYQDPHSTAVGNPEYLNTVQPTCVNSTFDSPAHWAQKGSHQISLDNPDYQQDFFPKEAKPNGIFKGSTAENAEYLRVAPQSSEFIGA

[8] = target: Follistatin-related protein 3 (Homo sapiens) (UniProt O95633); experiment: FSTL3 binders on small-molecule microarrays, primary screen, biochemical, small-molecule microarray, 635 nm fluorescence (AID 1105); details: FSTL3 binding, higher = more signal;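 further: score merges emission near 667 nm and signal to noise per printed spot across three slides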
Sequence of Follistatin-related protein 3 (Homo sapiens) (O95633 whole entry, looked up): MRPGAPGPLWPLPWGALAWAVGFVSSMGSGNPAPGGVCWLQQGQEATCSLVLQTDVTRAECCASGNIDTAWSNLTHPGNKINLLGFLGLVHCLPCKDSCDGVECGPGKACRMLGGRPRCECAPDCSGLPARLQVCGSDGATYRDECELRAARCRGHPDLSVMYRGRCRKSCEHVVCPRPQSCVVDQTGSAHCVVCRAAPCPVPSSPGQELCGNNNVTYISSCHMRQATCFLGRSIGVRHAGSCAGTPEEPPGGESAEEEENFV

[9] = target: Dickkopf-related protein 1 (Homo sapiens) (UniProt O94907); experiment: DKK1 binders on small-molecule microarrays, primary screen, biochemical, small-molecule microarray, 635 nm fluorescence scan (AID 1106); details: DKK1 binding, higher = more signal;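 further: score merges emission near 667 nm with signal to noise over three replicate slides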
Sequence of Dickkopf-related protein 1 (Homo sapiens) (O94907 whole entry, looked up): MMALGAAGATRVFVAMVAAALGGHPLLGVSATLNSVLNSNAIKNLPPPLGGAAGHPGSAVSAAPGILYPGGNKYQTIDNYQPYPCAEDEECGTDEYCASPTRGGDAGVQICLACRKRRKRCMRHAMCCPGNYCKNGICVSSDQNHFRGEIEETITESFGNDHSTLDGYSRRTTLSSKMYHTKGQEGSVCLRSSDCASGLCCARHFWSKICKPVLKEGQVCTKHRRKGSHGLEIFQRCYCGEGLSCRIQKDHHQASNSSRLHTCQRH

[10] = tested on: Inhibin beta A chain (activin A); experiment: INHBA (activin A) binders on microarrays, primary screen, biochemical, small-molecule microarray, 635 nm fluorescence scan (AID 1107); details: small-molecule microarray binding, higher = more signal;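 further: mouse activin A protein probed at 4.33 µg/mL on printed slides; score merges bound-protein fluorescence near 667 nm with spot signal-to-noise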
[11] = tested on: Human papillomavirus type 1a protein E7 (residues 44-93); experiment: HPV1a E7 fragment binders on microarrays, primary screen, biochemical, small-molecule microarray, residues 44-93, 635 nm fluorescence (AID 1108); details: small-molecule microarray binding, fluorescence 635 nm; higher = more signal;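 further: E7 fragment applied at 1 µg/mL in TBST for 1 h at 4 C; score combines spot fluorescence with its signal to noise ratio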
[12] = modulators of HCV replicon luciferase signal, primary screen, HCV replication inhibitor project, Huh7 cells, luciferase reporter (AID 1109); details: 48 h, higher = more signal;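 further: huh7 hepatoma cells harbouring a luciferase neomycin HCV replicon reporter; luciferase luminescence as measure of HCV replicon replication; test concentration not given here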
[13] = target: Left-right determination factor 2 (Homo sapiens) (UniProt O00292); experiment: LEFTY2 binders on small-molecule microarrays, primary screen, biochemical, small-molecule microarray, 635 nm fluorescence scan (AID 1110); details: LEFTY2 binding, higher = more signal
Sequence of Left-right determination factor 2 (Homo sapiens) (O00292 whole entry, looked up): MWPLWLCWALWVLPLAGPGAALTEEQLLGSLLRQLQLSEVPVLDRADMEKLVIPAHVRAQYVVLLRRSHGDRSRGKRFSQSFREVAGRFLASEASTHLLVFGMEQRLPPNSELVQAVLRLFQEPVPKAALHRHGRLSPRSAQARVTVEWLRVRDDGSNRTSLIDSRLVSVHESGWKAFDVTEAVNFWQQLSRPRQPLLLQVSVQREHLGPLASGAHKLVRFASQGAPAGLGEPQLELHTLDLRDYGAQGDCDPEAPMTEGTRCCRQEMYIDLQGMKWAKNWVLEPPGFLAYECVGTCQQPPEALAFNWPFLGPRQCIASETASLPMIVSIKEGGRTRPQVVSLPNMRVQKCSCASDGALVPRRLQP

[14] = target: Calmodulin-1 (Homo sapiens) (UniProt P0DP23); experiment: CALM1 binders on microarrays, EGTA buffer, profiling panel, biochemical, small-molecule microarray, Cy5-labelled CALM1 (AID 1111); details: Cy5-CALM1 binding fluorescence, higher = more signal;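 further: labelled calmodulin applied in Tris saline Tween buffer holding calcium plus EGTA and DTT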
[15] = target: Calmodulin-1 (Homo sapiens) (UniProt P0DP23); experiment: calcium-bound CALM1 binders on microarrays, profiling panel, artefact control for SMM control-protein annotation, biochemical, small-molecule microarray, Cy5-labelled CALM1, plus calcium (AID 1112); details: Cy5-CALM1 binding fluorescence, higher = more signal;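 further: score merges spot fluorescence with signal to noise from triplicate slides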
[16] = small-molecule microarray binders of probe aWnt5a, primary screen, biochemical, biotinylated probe, 635/667 nm fluorescence (AID 1113); details: higher = more signal;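 further: score merges 667 nm fluorescence intensity with signal-to-noise per printed feature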
[17] = small-molecule microarray binders of probe aShh, primary screen, biochemical, biotinylated probe, 635/667 nm fluorescence (AID 1114); details: higher = more signal;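 further: probe is biotin-labelled aShh protein from a stem cell growth factor screen; measures binding of labelled protein to compounds printed on the slide; score merges feature fluorescence at 667 nm with signal-to-noise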
[18] = small-molecule microarray binders of probe aNog, primary screen, biochemical, biotinylated probe, 635/667 nm fluorescence (AID 1115); details: higher = more signal;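 further: probe is biotinylated aNog protein used at 0.15 µg/mL for 1 h at 4 C; z-score combines 667 nm fluorescence of each spot with its signal to noise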
[19] = target: Torsin-1A-interacting protein 1 (Homo sapiens) (UniProt Q5JTV8); experiment: LAP1 binders from COS7 cell lysate, primary screen, small-molecule microarray, 635/667 nm fluorescence (AID 1116); details: COS7-hLAP1 lysate binding, 635 nm fluorescence, higher = more signal
Sequence of Torsin-1A-interacting protein 1 (Homo sapiens) (Q5JTV8 whole entry, looked up): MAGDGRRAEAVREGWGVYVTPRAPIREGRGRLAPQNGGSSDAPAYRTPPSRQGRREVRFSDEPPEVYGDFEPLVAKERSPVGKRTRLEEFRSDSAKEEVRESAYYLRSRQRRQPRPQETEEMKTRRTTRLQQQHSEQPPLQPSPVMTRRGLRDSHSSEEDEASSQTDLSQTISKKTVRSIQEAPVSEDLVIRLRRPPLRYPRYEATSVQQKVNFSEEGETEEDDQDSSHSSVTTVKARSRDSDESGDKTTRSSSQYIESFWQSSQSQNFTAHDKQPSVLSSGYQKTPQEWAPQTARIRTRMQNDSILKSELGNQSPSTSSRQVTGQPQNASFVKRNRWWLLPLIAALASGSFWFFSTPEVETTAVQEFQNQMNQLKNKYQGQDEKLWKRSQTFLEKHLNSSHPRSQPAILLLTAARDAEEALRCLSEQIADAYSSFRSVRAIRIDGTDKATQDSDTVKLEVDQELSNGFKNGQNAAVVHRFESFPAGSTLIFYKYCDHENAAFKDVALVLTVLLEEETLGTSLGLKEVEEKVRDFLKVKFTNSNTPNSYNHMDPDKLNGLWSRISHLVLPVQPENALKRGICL

[20] = target: Alpha-bungarotoxin (Bungarus multicinctus) (UniProt P60615); experiment: alpha-bungarotoxin binders on microarray, profiling panel, artefact control for SMM control protein annotation, biochemical, small-molecule microarray, Alexa647 label, 635/667 nm fluorescence (AID 1117); details: alpha-BTX-A647 binding fluorescence, higher = more signal
Sequence of Alpha-bungarotoxin (Bungarus multicinctus) (P60615 whole entry, looked up): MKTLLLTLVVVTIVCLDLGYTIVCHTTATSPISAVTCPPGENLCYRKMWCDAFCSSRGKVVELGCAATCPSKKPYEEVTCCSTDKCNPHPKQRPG

SMILES | composite z-score [1] | composite z-score [2] | composite z-score [3] | z-score [4] | composite z-score [5] | composite z-score [6] | composite z-score [7] | composite z-score [8] | composite z-score [9] | composite z-score [10] | composite z-score [11] | z-score [12] | composite z-score [13] | composite z-score [14] | composite z-score [15] | composite z-score [16] | composite z-score [17] | composite z-score [18] | composite z-score [19] | composite z-score [20]
Cc1ccc(C(C)CC(O)C2C=CC3C(=O)N(C)C(=O)C3N2NC(=O)OC(C)(C)C)o1 (stereo not given) | 1.07 | 0.202 | 0.0719 | 1.92 (inactive) | 0.803 | 1.29 | 0.96 | 1.3 | 0.837 | -0.0924 | 0.598 | 0.255 | 1.19 | 1.73 | 0.0152 | 0.246 | 0.424 | 0.226 | 1.27 | 1.73
O=C1C2C=CC(C(O)C(c3ccccc3)c3ccccc3)N(n3cnnc3)C2C(=O)N1Cc1ccccc1 (stereo not given) | 0.55 | -0.0184 | 0.571 | 0.00252 (inactive) | 1.25 | 1.07 | -1.18 | 0.439 | 1.24 | 0.581 | 1.24 | -0.832 | -0.164 | 0.836 | -0.34 | 0.07 | 0.184 | 0.976 | 1.57 | 0.652
C=C(/C(=C/C[C@@H](OC(C)=O)c1ccc(OCCO)cc1)c1cnc2ccccc2c1)C(C)C | 1.2 | -0.229 | 0.0459 | -0.837 (inactive) | 0.528 | -0.0912 | -0.103 | 0.77 | 0.218 | 1.5 | 1.32 | -1.19 | 0.49 | -0.196 | -0.541 | -0.091 | 0.111 | 0.0541 | 0.113 | 0.249
CCCCC(O)C1C=CC2C(=O)N(c3ccccc3)C(=O)C2N1Nc1ccccc1F (stereo not given) | 1.24 | 1.4 | 1.17 | 0.826 (inactive) | 0.857 | 0.827 | -0.374 | 0.443 | -0.683 | 0.834 | 0.392 | -0.472 | 0.22 | 1.48 | -0.124 | 0.241 | 0.261 | 1.87 | 1.21 | 3.13
COCCn1c(C(=O)N2CCCC2)cc2c1C[C@H]1CN(C(=O)c3ccccc3)[C@@](Cc3ccc(F)cc3)(C(=O)OC)[C@@H]21 | 1.17 | 0.418 | 0.43 | -0.604 (inactive) | -0.149 | 1.31 | 0.291 | 0.664 | 0.131 | 0.593 | 1.43 | -1.42 | -0.0638 | 2.41 | 0.954 | 0.402 | 0.636 | -0.489 | 2.88 | 0.476
CN1C(=O)C2C=CC(C(O)C3=C[C@H]4C[C@@H](C3)C4(C)C)N(Nc3ccccc3)C2C1=O (stereo not given in full) | 0.46 | 0.462 | 0.63 | 0.757 (inactive) | 0.944 | 0.776 | 0.356 | 1.19 | 0.109 | 1.42 | 1.41 | -0.181 | 0.269 | 0.18 | -0.162 | 0.14 | 0.13 | 0.612 | 0.802 | 0.647
C=CCNC(=O)[C@H]1[C@@H]2C(=O)O[C@@H](c3ccccc3)[C@@H](c3ccccc3)N2[C@@H](c2ccc(O)cc2)[C@]12C(=O)N(C(=O)OCCOC)c1ccc(C#CCNC(N)=O)cc12 | 0.867 | 0.297 | 0.537 | 0.481 (inactive) | 0.855 | 1.11 | 0.157 | 0.999 | 0.936 | 0.969 | 0.863 | -0.767 | 1.01 | -0.0456 | 0.143 | 0.0077 | -0.0769 | 0.0989 | 0.585 | 1.07
C=CCNC(=O)[C@H]1[C@@H]2C(=O)O[C@@H](c3ccccc3)[C@@H](c3ccccc3)N2[C@@H](c2ccccc2OCCO)[C@]12C(=O)Nc1ccc(C#CC3=CCCCC3)cc12 | 1.28 | -0.22 | 0.317 | -2.23 (inactive) | 1.27 | 1.3 | 0.48 | 1.24 | 0.646 | 1.17 | 1.12 | -3.52 | 0.531 | 0.904 | -0.321 | -0.1 | 0.0588 | 0.163 | 0.358 | 0.99
CCCCN1CC=CC23O[C@@H]4C=CCOC(=O)[C@@H]4[C@H]2C(=O)N(CCCCCO)[C@@H]3C1=O (stereo not given in full) | 1.15 | -0.159 | 0.641 | -0.248 (inactive) | -0.828 | -0.656 | -0.945 | -1.39 | -1.03 | -0.0355 | -0.524 | 0.536 | -1.53 | -0.615 | -0.363 | -0.124 | 0.627 | 0.151 | 1.95 | -1.47
COC(=O)[C@@]1(Cc2ccc(OC)cc2)[C@H]2c3cc(C(=O)N4CCCC4)n(Cc4ccc(OC)c(OC)c4)c3C[C@H]2CN1C(=O)c1ccccc1 | 1.04 | 1.56 | 0.9 | -1.81 (inactive) | 0.784 | 1.17 | 1.34 | 1.42 | 0.56 | 1.01 | 1.39 | -1.72 | 0.381 | 2.16 | 0.811 | -0.158 | -0.008 | 0.162 | 0.371 | 0.381
O=C1O[C@H](c2ccccc2)[C@H](c2ccccc2)N2[C@H]1[C@@H](C(=O)N1CCN(c3ncccn3)CC1)[C@]1(C(=O)Nc3ccc(C#CC4=CCCCC4)cc31)[C@H]2c1ccc(O)cc1 | 0.789 | -0.0869 | 0.566 | -0.725 (inactive) | 0.76 | 0.754 | 0.442 | 0.738 | -0.0441 | -0.0074 | 1.41 | -1.98 | 0.144 | 0.961 | 0.336 | -0.0721 | -0.221 | 0.113 | 0.792 | 1.44
C[N+](C)(C)CCCC[C@@H]1NC(=O)[C@@H]2C[C@H](C(=O)NCCCCCN)[C@H](c3cccc(OCCO)c3)N2C1=O | 1.07 | 0.0277 | 0.356 | -0.657 (inactive) | 1.12 | 1.3 | -0.167 | -0.144 | -0.17 | -0.68 | 1.32 | -0.0028 | -0.202 | 1.7 | 1.12 | -0.289 | -0.256 | 0.422 | 0.987 | 0.932
O=C1NC(=O)C2C1C=CC(C(O)c1cccc3ccccc13)N2Nc1ccccn1 (stereo not given) | 0.621 | 0.103 | 0.15 | 1.03 (inactive) | 0.522 | 0.233 | 0.688 | 0.857 | 0.31 | 0.924 | 0.355 | 0.496 | 0.326 | -0.168 | -0.477 | -0.034 | 0.401 | 0.116 | 0.594 | 0.307
COc1ccc([Si](C)(C)[C@H]2[C@H](CC(=O)N3CCC[C@H]3CO)O[C@@]3(C(=O)N(Cc4cccc(N5C(=O)c6cccc7cccc5c67)c4)c4ccccc43)[C@@H]2C)cc1 | 1.45 | -0.109 | -0.098 | 0.685 (inactive) | 1.29 | 0.483 | 0.761 | 1.25 | 0.892 | 0.459 | 1.34 | -3.12 | 0.758 | 0.681 | -0.0975 | 0.0775 | -0.196 | 1.02 | 0.582 | 1.56
CC(C)(C)OC(=O)CC[C@@]1(C(N)=O)N=C(c2ccc(OCCCO)cc2)O[C@@H]1c1ccccc1 | 1.19 | 0.307 | 0.666 | -0.0742 (inactive) | 0.958 | 1.15 | -0.467 | 0.0089 | -0.534 | 0.557 | 1.38 | 0.14 | -0.289 | 0.31 | -0.216 | -0.0512 | -0.419 | -0.534 | 1.2 | 0.646
COc1ccc(C(O)C2C=CC3C(=O)NC(=O)C3N2Nc2ccccn2)c2ccccc12 (stereo not given) | 0.157 | 0.046 | 0.108 | 0.841 (inactive) | 0.392 | -0.39 | 0.307 | 0.16 | 0.378 | 0.804 | -0.266 | 0.307 | 0.315 | -0.0051 | -0.194 | -0.219 | 0.147 | -0.0863 | -0.259 | 0.172
